Measurements as given in PubChem BioAssay (EPA / NIEHS).
Active and inactive are the calls of the source. How the source made its calls: active means hit-call score of the fitted dose curve at least 0.9, where 1 is the maximum; inactive means score below 0.9.

Experiments:
[1] = ATG_E_Box_CIS: Attagene CIS-FACTORIAL HepG2 Assay for human Enhancer Box (E-box) (AID 2282936); conditions: HepG2 E-box cis-reporter transcription, actives raise or lower the signal
In short: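 In this cell-based setup, HepG2 cells bearing transfected promoter-driven reporter units were exposed to chemicals for 24 h; reporter transcripts were amplified, 6-FAM-labelled, cut with HpaI and sized by capillary electrophoresis.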

[2] = ATG_M_61_CIS: Attagene CIS-FACTORIAL HepG2 Assay for M61 Transcription Factor (Internal Marker) (AID 2282937); conditions: HepG2 Attagene CIS-FACTORIAL M61 internal marker reporter; actives raise or lower the signal
In short: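 HepG2 cells transiently transfected with cis-element-driven multiple reporter transcription units, dosed for 24 h. Reporter mRNA measured by RT-PCR, 6-FAM primer-extension labelling, HpaI digestion and capillary electrophoresis; bidirectional fit versus DMSO baseline.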

[3] = ATG_EGR_CIS: Attagene CIS-FACTORIAL HepG2 Assay for human Early Growth Response 1 (EGR1) (AID 2282938); conditions: HepG2 Attagene CIS-FACTORIAL EGR reporter mRNA; actives raise or lower the signal
In short: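 HepG2 cells transiently transfected with cis-promoter-driven multiplexed reporter transcription units; reporter mRNA measured 24 h after compound dosing by RT-PCR, 6-FAM primer extension, HpaI digestion and capillary electrophoresis. Bidirectional fit versus DMSO baseline.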

[4] = ATG_M_19_CIS: Attagene CIS-FACTORIAL HepG2 Assay for M19 Transcription Factor (Internal Marker) (AID 2282939); conditions: HepG2 Attagene CIS-FACTORIAL M19 internal marker reporter; actives raise or lower the signal
In short: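 Internal marker readout, fitted in both directions against DMSO, from HepG2 cells carrying transfected cis-element reporter constructs; RT-PCR and capillary electrophoresis of reporter mRNA after 24 h exposure.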

[5] = ATG_ERE_CIS: Attagene CIS-FACTORIAL HepG2 Assay for Estrogen Response Element (ERE) (AID 2282940); conditions: HepG2 ERE cis-reporter, Attagene RNA transcript; actives raise or lower the signal
In short: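 After 24 h compound treatment, RNA from transfected HepG2 cells was reverse-transcribed, reporter cDNA PCR-amplified, FAM-labelled, HpaI-cut and resolved by capillary electrophoresis. ERE-driven cis reporter transcripts reflect endogenous factors; gain or loss scored against DMSO.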

[6] = ATG_Ets_CIS: Attagene CIS-FACTORIAL HepG2 Assay for human Erythroblast Transformation Specific (ETS) (AID 2282941); conditions: HepG2 ETS cis-reporter transcription, actives raise or lower the signal
In short: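 Cis-regulated reporter mRNA induction in HepG2 (transient transfection), 24 h exposure, RT-PCR plus capillary electrophoresis detection; DMSO serves as negative control and baseline.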

[7] = ATG_FoxO_CIS: Attagene CIS-FACTORIAL HepG2 Assay for human Forkhead box O (FoxO) (AID 2282943); conditions: HepG2 Attagene cis-reporter, FoxO element, mRNA; actives raise or lower the signal
In short: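 Transfected HepG2 reporter cells exposed to test chemical for 24 h; reporter RNA measured by reverse transcription, PCR and fluorescent capillary electrophoresis; curves fitted for increases and decreases against DMSO.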

[8] = ATG_GATA_CIS: Attagene CIS-FACTORIAL HepG2 Assay for human GATA Binding Protein (AID 2282944); conditions: HepG2 GATA cis-element reporter, Attagene multiplex mRNA; actives raise or lower the signal
In short: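 Reporter transcripts from a GATA cis-regulated unit, among multiplexed reporters in transfected HepG2 cells, were measured by RT-PCR with capillary electrophoresis after 24 h dosing. Induction or loss scored relative to DMSO.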

[9] = ATG_GLI_CIS: Attagene CIS-FACTORIAL HepG2 Assay for human Zinc Finger Protein GLI1 (AID 2282945); conditions: HepG2, Attagene cis-factorial reporter mRNA, GLI element; actives raise or lower the signal
In short: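 Transiently transfected HepG2 cells report endogenous transcription factor activity via cis-element-driven reporter units. After 24 h compound exposure, reporter mRNA was measured by RT-PCR with capillary electrophoresis; bidirectional fitting against DMSO baseline.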

[10] = target: Hepatocyte nuclear factor 3-beta (Homo sapiens) (UniProt Q9Y261); experiment: ATG_FoxA2_CIS: Attagene CIS-FACTORIAL HepG2 Assay for human Forkhead box A2 (FOXA2) (AID 2282942); conditions: HepG2 cis-reporter transcription factor activity, 24 h; actives raise or lower the signal
In short: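 HepG2 cells transiently transfected with multiple cis-regulated reporter transcription units, dosed for 24 h. Reporter mRNA measured by RT-PCR, 6-FAM labelling, HpaI digestion and capillary electrophoresis; bidirectional fitting against DMSO baseline.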

Measured: AC50

Sequence of Hepatocyte nuclear factor 3-beta (Homo sapiens) (Q9Y261 whole entry, looked up): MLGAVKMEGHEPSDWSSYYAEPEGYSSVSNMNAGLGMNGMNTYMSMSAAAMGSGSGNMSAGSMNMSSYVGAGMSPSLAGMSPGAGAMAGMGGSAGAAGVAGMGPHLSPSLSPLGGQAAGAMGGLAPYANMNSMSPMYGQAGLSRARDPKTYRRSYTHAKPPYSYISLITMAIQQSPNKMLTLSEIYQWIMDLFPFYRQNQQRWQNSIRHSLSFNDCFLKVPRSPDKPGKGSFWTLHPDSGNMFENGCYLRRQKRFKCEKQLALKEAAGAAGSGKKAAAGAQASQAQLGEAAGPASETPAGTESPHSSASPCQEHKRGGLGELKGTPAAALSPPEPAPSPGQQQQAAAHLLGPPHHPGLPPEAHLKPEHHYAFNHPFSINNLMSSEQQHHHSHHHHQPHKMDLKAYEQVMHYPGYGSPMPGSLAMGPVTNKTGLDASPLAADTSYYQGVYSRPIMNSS

CCC(C)OC(=O)c1ccc(O)cc1 (stereo not given)
active: [5] 0.868 µM
not listed: [10]
inactive: all other assays above

C=CCOCC(O)CCl (stereo not given)
not listed: [8]
inactive: all other assays above

N[C@H]1C(O)O[C@H](CO)[C@H](O)[C@@H]1O (stereo not given in full)
active: [5] 39.9 µM
not listed: [8]
inactive: all other assays above

Cc1cccc(OCCOc2cccc(C)c2)c1
not listed: [8]
inactive: all other assays above

CCOC(=O)N1CCC(=C2c3ccc(Cl)cc3CCc3cccnc32)CC1
active: [3] 6.7 µM
not listed: [8]
inactive: all other assays above

Cc1cc(=O)n(-c2ccccc2)n1C
not listed: [8]
inactive: all other assays above

[Cl][Bi]([Cl])([c]1ccccc1)([c]1ccccc1)[c]1ccccc1
active: [1] 3.68 µM | [3] 6.3 µM | [7] 4.47 µM
not listed: [8]
inactive: all other assays above

O=C(Nc1cccc(C(F)(F)F)c1)c1cc(Br)cc(Br)c1O
active: [1] 77.6 µM | [3] 25.5 µM | [9] 83 µM
not listed: [8]
inactive: all other assays above

CC(C)COC(=O)C=Cc1ccccc1
not listed: [8]
inactive: all other assays above

CCCOCCOCCOCCO
not listed: [10]
inactive: all other assays above

CC1=CC[C@H](C(C)C)C=C1
not listed: [8]
inactive: all other assays above

C1=CCCC1
not listed: [8]
inactive: all other assays above

CCOC(=O)Cc1cccc2ccccc12
not listed: [10]
inactive: all other assays above

CCC(C)C=O (stereo not given)
not listed: [8]
inactive: all other assays above

CC(=O)Oc1ccc(C(C)=O)cc1
not listed: [8]
inactive: all other assays above

CC(=O)NS(=O)(=O)c1ccc(N)cc1
inactive: all assays above

Cc1cccc(N(C)C(=S)Oc2ccc3ccccc3c2)c1
active: [5] 25.3 µM
not listed: [8]
inactive: all other assays above

C#CC1(O)CC[C@H]2[C@@H]3CCC4=CCCC[C@@H]4[C@H]3CC[C@@]21C (stereo not given in full)
active: [4] 55.9 µM | [5] 0.0188 µM | [6] 62.5 µM
not listed: [8]
inactive: all other assays above

c1ccc(CNCc2ccccc2)cc1
inactive: all assays above

CC(C)c1ccc2cc(C(C)C)ccc2c1
not listed: [8]
inactive: all other assays above

CCN(CC#N)c1cccc(C)c1
not listed: [8]
inactive: all other assays above

COC(=O)c1ccccc1OC
inactive: all assays above

CCCCCCCC[N+](C)(CCCCCCCC)CCCCCCCC
not listed: [8]
inactive: all other assays above

CCCCCCCCC(=O)OCC
not listed: [10]
inactive: all other assays above

COC(=O)c1sccc1S(N)(=O)=O
not listed: [10]
inactive: all other assays above

FC(F)(F)C(=NOCC1OCCO1)c1ccc(Cl)cc1
not listed: [10]
inactive: all other assays above

Cc1oncc1C(=O)Nc1ccc(C(F)(F)F)cc1
active: [5] 25.7 µM
not listed: [8]
inactive: all other assays above

O=S1(=O)OC(c2ccc(O)cc2)(c2ccc(O)cc2)c2ccccc21
active: [5] 53.4 µM
not listed: [8]
inactive: all other assays above

O=Nc1ccc(O)cc1
active: [5] 56.4 µM
not listed: [8]
inactive: all other assays above

Clc1nc2ccccc2s1
not listed: [8]
inactive: all other assays above

CCCCCCOc1cc(C)c(O)c(C)c1C
not listed: [10]
inactive: all other assays above

CC(C)(C)c1ccc(N)cc1
active: [5] 59.9 µM
not listed: [6]
inactive: all other assays above

CCCCCCCCCCc1ccccc1
not listed: [6]
inactive: all other assays above

CCCCC/C=C\C/C=C\CCCCCCCC(=O)OC
active: [3] 100 µM | [9] 162 µM
not listed: [6]
inactive: all other assays above

CC1=Nc2ccc3ccccc3c2C1(C)C
not listed: [6]
inactive: all other assays above

CC(=O)c1ccc[nH]1
not listed: [6]
inactive: all other assays above

CC1=NC(C)OC1C (stereo not given)
not listed: [6]
inactive: all other assays above

CC(=O)c1ccc2c(c1)CCCC2
not listed: [6]
inactive: all other assays above

CC1OC1C1CCC2(C)OC2C1 (stereo not given)
not listed: [6]
inactive: all other assays above

Cc1ccccc1C
not listed: [10]
inactive: all other assays above

O=C(c1ccccc1)C1CCC1
not listed: [6]
inactive: all other assays above

COC(=O)C1=C(C)NC(C)=C(C(=O)OCC(C)C)C1c1ccccc1[N+](=O)[O-] (stereo not given)
active: [1] 18.6 µM
not listed: [6]
inactive: all other assays above

CC(C)(C)C1CCCCC1=O (stereo not given)
not listed: [8] | [10]
inactive: all other assays above

OCCc1ccncc1
not listed: [6]
inactive: all other assays above

NNC(=O)c1cccc(C(=O)NN)c1
not listed: [10]
inactive: all other assays above

C=CC(C)(C)C
not listed: [8] | [10]
inactive: all other assays above

CCCCCCCCO[C@@H]1O[C@H](CO)[C@@H](O)[C@H](O)[C@H]1O
not listed: [10]
inactive: all other assays above

CC(=O)CC(N)=O
not listed: [6]
inactive: all other assays above

[Cl][Nd]([Cl])[Cl]
not listed: [6]
inactive: all other assays above

C=C(C)C(=O)OCC(C)C
not listed: [6]
inactive: all other assays above

O=S(=O)(O)CC(O)CCl (stereo not given)
not listed: [10]
inactive: all other assays above

O=C1c2ccccc2C(=O)C1c1nc2ccccc2c(Br)c1O
active: [5] 6.37 µM | [10] 1.26 µM
not listed: [6]
inactive: all other assays above

CCCCCCCCCCCSCC(=O)O
active: [1] 100 µM | [3] 82.6 µM
not listed: [8] | [10]
inactive: all other assays above

COc1ccc(NC(C)=O)cc1N
not listed: [10]
inactive: all other assays above

CCOC(=O)c1ccccc1C(=C1C=C(Br)C(=O)C(Br)=C1)c1cc(Br)c(O)c(Br)c1
inactive: [2] | [4] | [5] | [8]
active: [1] 108 µM | [3] 33.4 µM | [10] 43.6 µM | [7] 47.6 µM | [9] 37.7 µM
